Screens as filed in PubChem.
aSyn 5UTR act: Activators working through SNCA 5'UTR binding (MLPCN). alpha-synuclein 5'UTR reporter, activators screen. activity score, % (tested at 7.5 µM), hits read low. 7.1% of 300,000 active; in the data active = activity score below about -60%
Starred values were filed as active, the others as inactive. These entries were drawn from the full list.

SMILES	aSyn 5UTR act
COc1ccnc(CSC(N)=Nc2cccc(C(F)(F)F)c2)c1	-81.3*
CC(C)(C)c1nnc(NC(=O)c2cccs2)s1	-143.3*
C/C(=N\NC(=O)c1ccccc1)c1ccccc1F	-88.3*
C/C(=N\Nc1ccccn1)c1ccc(N2CCOCC2)cc1	-155.9*
COc1ccc(-n2c(C)nc3c(cnn3-c3ccc(C)c(C)c3)c2=O)cc1	-84.9*
CC(=O)Nc1ccc(-c2cc(N)n(-c3ccccc3)n2)cc1	-162.1*
O=[N+]([O-])c1ccccc1N/N=C/c1ccccc1	-231.0*
Cc1nc(C)c(-c2csc(Nc3ncccc3C)n2)s1	-240.5*
Cc1nc2ccc(C(=O)Nc3ccccc3Cl)cc2s1	-235.3*
CC(/C=N/Nc1nc(C)cc(C)n1)=C\c1ccc(C(C)C)cc1	-153.2*
Cn1ncc([N+](=O)[O-])c1C(=O)Nc1ccc(C2CCCCC2)cc1	-136.2*
COc1ccccc1/C=C/C(=O)Nc1ccc2c(c1)OCCO2	-145.5*
Nc1c2c(nc3sc4c(c13)CCCC4)CCCCCC2	-82.1*
Cc1ccc(C(=O)Nc2ccc(N3CCN(C)CC3)cc2)cc1	-88.2*
O=C(NCc1ccco1)c1cc(-c2ccccc2)on1	-161.4*
COc1ccc(CCC(=O)Nc2nc3ccccc3[nH]2)cc1	-127.3*
CN=C(c1ccc(C)cc1)n1c(=S)nc(-c2ccc(C)cc2)n(C)c1=S	-149.1*
Cc1ccsc1/C=N\NC(=O)c1ccc2c(c1)OCO2	-96.9*
OCC1CCCN(C(=S)Nc2ccc(Nc3ccccc3)cc2)C1 (stereo unspecified)	-130.1*
COC(=O)c1c(-c2ccccc2)csc1NC(=O)c1c(-c2ccccc2)noc1C	65.4
Fc1ccc2c(Cl)c(-c3nnc(-c4cccs4)o3)sc2c1	-177.7*
COc1ccccc1NC(=O)CSc1nnc(-c2ccccn2)o1	-65.9*
Cc1sc(NC(=O)c2ccc(Cl)s2)c(C(N)=O)c1C	-284.4*
CCOc1ccc(C(=O)O/N=C(\N)c2ccccn2)cc1OCC	-102.6*
Cc1ccc(NC(=O)/C(Cl)=C/c2ccccc2)cc1C	-155.5*
SMILES	aSyn 5UTR act
O=Cc1c(-c2ccc(Cl)cc2)oc2ccc(O)cc12	-118.2*
CCOC(=O)c1cc(-c2ccccc2)nn1Cc1cc(CC)no1	-100.2*
CCc1ccc2c(c1)C1(C(=O)N2)N2CCCC2C(C(=O)c2ccc3ccccc3c2)C12C(=O)Nc1ccccc12 (stereo unspecified)	-127.1*
CN1CCc2c(sc(NC(=O)c3ccc([N+](=O)[O-])o3)c2C(N)=O)C1	85.5
CC(C)(C)NC(=O)NCCc1ccccc1	-95.5*
CC(C)OCCOc1ccc2oc(-c3ccco3)cc(=O)c2c1	-115.4*
Cn1cnnc1Sc1ccc(/C=C/C(=O)c2ccc(O)cc2)cc1[N+](=O)[O-]	-110.8*
O=[N+]([O-])c1ccccc1S(=O)(=O)c1ccccc1	-78.8*
CC(C)CC(NC(=O)c1ccc(Cl)cc1)C(=O)OCC(=O)c1ccc2c(c1)NC(=O)CO2 (stereo unspecified)	96.0
CC1Cc2ccccc2N1C(=O)Cc1cccs1 (stereo unspecified)	37.6
O=C(Nc1ccon1)c1sc2cc(Cl)ccc2c1Cl	-84.3*
Cc1ccc(NC(=O)c2cncc(Br)c2)c(O)c1	-196.2*
O=C(Nc1ccc(F)cc1)C1COc2ccccc2O1 (stereo unspecified)	-71.6*
Cc1nc2ccc(NC(=O)CCC3CCCC3)cc2s1	-143.5*
O=C(Nc1ccccc1)c1ccc(NC(=O)C2CC2)cc1	-105.3*
Cc1ccccc1NC(=O)Cc1nc(CSc2nnc(-c3ccc4c(c3)OCO4)o2)cs1	-71.6*
COc1ccc2o/c(=N/NC(=O)c3cccs3)c(C(N)=O)cc2c1	-156.8*
O=C(Nc1cccnc1)c1cc2c(s1)-c1ccccc1OC2	-126.4*
CC(=O)Nc1cccc(-c2csc(Nc3ccc(C)cn3)n2)c1	-65.9*
COc1ccc(-c2csc(Nc3ccccc3)n2)cc1	-150.4*
CCC1CCCCN1C(=O)CCS(=O)(=O)c1ccccc1 (stereo unspecified)	-92.6*
CN(C)CCOc1nc(-c2ccccc2)nc2c1oc1ccccc12	-87.8*
CC(=O)Nc1c(O)nc(SCC(=O)Nc2ccc(C(C)=O)cc2)[nH]c1=O	-156.6*
CC(C)(C)c1csc(N/N=C/c2cccnc2)n1	-173.1*
O=C(Nc1cccc(Cl)c1)OCc1cncs1	-79.7*
SMILES	aSyn 5UTR act
CCOc1ccc(-c2cc(C(=O)NN)[nH]n2)cc1	-68.6*
c1cc(-c2noc(CCC3CCCC3)n2)ccn1	-79.4*
CCCc1nnc(NC(=O)c2cc3ccccc3o2)s1	-87.9*
O=C(Nc1ccccc1Cl)c1ccccc1	-86.8*
O=C(NCc1ccccc1)c1cc(-c2cccs2)on1	-95.3*
COc1ccc2cc(-c3ccccc3)c(=O)oc2c1	-71.7*
Nc1c(C(=O)N2CCCC2)sc2nc(-c3ccccc3)ccc12	-190.4*
O/N=C\c1cnc(N2CCN(c3ccccc3)CC2)s1	-74.8*
COc1ccc(-c2cc(CS(=O)(=O)c3ccccc3)on2)cc1	-158.0*
FC(F)(F)c1ccc(NCc2ccccn2)nc1	-166.6*
COc1cc(NC(=O)c2cccs2)cc(OC)c1	-89.6*
Cc1ccc(NC(=O)c2ccc(OCC3CCCO3)cc2)cc1 (stereo unspecified)	-122.8*
O=C(Nc1ccc(CN2CCCCC2)cc1)c1c(F)c(F)c(F)c(F)c1F	-63.0*
O=[N+]([O-])c1nn(-c2ccccc2)n(O)c1=NC1CCN(Cc2ccccc2)CC1	76.4
CC1(C)COC(/C=C/c2ccc([N+](=O)[O-])cc2)=N1	-93.0*
CCC1CCCCN1S(=O)(=O)c1ccc2c(c1)CCN2C(C)=O (stereo unspecified)	57.0
